E-sel TNF inh = E-selectin induction blockers in HUVEC – imaging, immunofluorescence, high content, primary screen; HUVEC TNFa-induced E-selectin immunofluorescence; inhibition, % at 2 µM; hit rate 0.71% among 120,000;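 active = inhibition above the batch mean plus 3 SD, and confirmed as a hit on visual image review, cut at about 43% in these data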
cytoskel mod = modifiers of F-actin cytoskeleton organization, primary screen, imaging, HUVEC, phalloidin staining, high-content imaging; HUVEC TNFa F-actin phalloidin imaging; inhibition, % at 2 µM; hit rate 0.18% among 91,000; AID 836, 2007;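 active = inhibition above the batch mean plus 3 SD and confirmed as a hit by visual image inspection, cut at about 30% in these data, passing the limit was not always enough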
CYP2C9 activ = human CYP2C9 activators, primary screen, biochemical, luminescence; Cytochrome P450 2C9 (Homo sapiens), P11712; recombinant CYP2C9, luciferin-H conversion; stronger effect = higher value; factor 1 = untreated enzyme, 0 = blocked; activation factor at 5 µM; hit rate 1.4% among 96,000;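 active = activation factor of 2 or more for CYP2C9 at a 5 µM dose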
Target sequence (P11712 whole entry, looked up): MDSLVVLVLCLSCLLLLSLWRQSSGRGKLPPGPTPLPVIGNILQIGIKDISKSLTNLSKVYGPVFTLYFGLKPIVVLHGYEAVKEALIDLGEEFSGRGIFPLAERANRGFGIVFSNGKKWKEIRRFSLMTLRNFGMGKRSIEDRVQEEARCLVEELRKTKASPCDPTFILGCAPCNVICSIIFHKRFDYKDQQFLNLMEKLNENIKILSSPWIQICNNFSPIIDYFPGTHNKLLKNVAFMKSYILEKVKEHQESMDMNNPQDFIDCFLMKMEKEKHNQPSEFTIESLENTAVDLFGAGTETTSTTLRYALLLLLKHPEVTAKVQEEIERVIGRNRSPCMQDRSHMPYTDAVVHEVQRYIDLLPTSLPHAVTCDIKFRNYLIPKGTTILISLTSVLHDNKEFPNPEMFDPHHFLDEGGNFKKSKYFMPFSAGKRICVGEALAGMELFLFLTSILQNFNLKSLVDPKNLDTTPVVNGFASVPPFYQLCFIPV
CYP2C19 inhib = blockers of cytochrome P450 2C19 activity – biochemical, luminescence, ADME assay, primary screen; P33261; CYP2C19 Supersomes, luciferin-H EGE luminescence, 30 min; hit rate 21% among 96,000; inhibition, % at 5 µM;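 active = CYP2C19 inhibition above a set limit at 5 µM in the primary screen, cut at about 50% in these data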
CYP2C9 inhib = blockers of cytochrome P450 2C9 activity – biochemical, luminescence, ADME assay, primary screen; P11712; CYP2C9 Supersomes, luciferin-H conversion; inhibition, % at 5 µM; hit rate 20% among 96,000;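 active = blocking of liver enzyme CYP2C9 beyond about 50% at 5 µM, limit read from the data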
CYP2C19 act = human CYP2C19 activators, primary screen, biochemical, luminescence; Cytochrome P450 2C19 (Homo sapiens), P33261; recombinant CYP2C19, luciferin-H EGE luminescence; stronger effect = higher value; 0 = fully inhibited enzyme, 1 = untreated enzyme; activation factor at 5 µM; 96,000 tested, under 10 active; AID 1025, 2008;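 active = activation factor of at least 2 at 5 µM in the primary screen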
Of the large screens only hits and unclear results are named; the others gave an inactive call. Sampled rows, rich in hits. Any-hit rate of the full collection: about 22%.

CS(=O)(=O)N(CC(=O)Nc1cccnc1)c1ccc2c(c1)OCCO2	none
Cc1ccccc1OCCCC(=O)Nc1nncs1	none (no result: cytoskel mod, CYP2C9 activ, CYP2C19 inhib, CYP2C9 inhib, CYP2C19 act)
Cc1ccccc1NC(=O)c1ccc(F)c(S(=O)(=O)N2CCN(c3ccccn3)CC2)c1	none
COc1ccc(N(C)C2=NS(=O)(=O)c3ccccc32)cc1	CYP2C19 inhib 72 (no result: E-sel TNF inh)
Cc1csc(NC(=O)CSc2nnc(-c3ccc(S(=O)(=O)N4CCCC4)cc3)o2)n1	CYP2C9 inhib 61.4 (no result: E-sel TNF inh)
Cc1ccc(S(=O)(=O)N2CCN(C(=O)N3CCOCC3)C2c2ccc(N(C)C)cc2)cc1 (stereo not given)	none
CCc1ccc(C2CC(c3ccc(F)cc3)Nc3nc(N)nn32)cc1 (stereo not given)	CYP2C19 inhib 51 (no result: cytoskel mod)
COc1ccccc1NC(=S)N(Cc1ccccc1)Cc1cccnc1	none (no result: cytoskel mod, CYP2C9 activ, CYP2C19 inhib, CYP2C9 inhib, CYP2C19 act)
COc1ccc(OCc2nnc(SCC(=O)NCc3ccco3)o2)cc1	CYP2C9 inhib 71.8
Cc1ccccc1S(=O)(=O)Cc1ccc(C(=O)NC(C)c2ccc3c(c2)OCCO3)o1 (stereo not given)	CYP2C19 inhib 99, CYP2C9 inhib 98 (no result: E-sel TNF inh)
O=C1c2ccccc2NC(c2ccccc2)N1/N=C/c1ccccc1 (stereo not given)	CYP2C9 inhib 87
COc1ccc(CN(Cc2cccnc2)S(=O)(=O)c2ccc(-n3cnnn3)c(C)c2)cc1OC	CYP2C19 inhib 80, CYP2C9 inhib 94
CCOC(=O)N1CCN(C(=O)c2ccc3c(=O)n(Cc4ccc(Cl)cc4)c(=S)[nH]c3c2)CC1	CYP2C9 inhib 52 (no result: E-sel TNF inh)
O=C(COC(=O)CSc1ccc2ccccc2c1)NC1CCCC1	none (no result: cytoskel mod, CYP2C9 activ, CYP2C19 inhib, CYP2C9 inhib, CYP2C19 act)
COc1ccc(N2CCN(C(c3cccs3)C(C)NS(C)(=O)=O)CC2)cc1 (stereo not given)	none (no result: cytoskel mod, CYP2C9 activ, CYP2C19 inhib, CYP2C9 inhib, CYP2C19 act)
C=CCNC(=O)c1ccccc1NC(=O)c1ccccc1C	none (no result: CYP2C9 activ, CYP2C19 inhib, CYP2C9 inhib, CYP2C19 act)
Cc1cccc(Nc2nc(N3CCCC3)nc(N3CCCC3)n2)c1	none
O=C(CSc1nnc(-c2cccnc2)n1Cc1ccco1)c1ccccc1	none
O=C1N2CCSC2=NC1(Nc1ccccn1)C(F)(F)F (stereo not given)	none (no result: E-sel TNF inh)
COc1ccc(C2=[N+]([O-])C(C)(C)N(O)C2C)cc1 (stereo not given)	none (no result: CYP2C9 activ, CYP2C19 inhib, CYP2C9 inhib, CYP2C19 act)
CCCC(=O)NNc1c2ccccc2nc2ccccc12	none (no result: cytoskel mod, CYP2C9 activ, CYP2C19 inhib, CYP2C9 inhib, CYP2C19 act)
Cc1ccc(C(C)C)c(OCCn2c(=O)oc3ccccc32)c1	CYP2C19 inhib 92.1, CYP2C9 inhib 82.5
O=C(Nc1ccc(N2CCOCC2)cc1)c1cn2ccccc2n1	CYP2C19 inhib 60 (no result: E-sel TNF inh)
COC(=O)CCC(=O)c1oc2ccc(Cl)cc2c1NC(=O)CCCN1C(=O)c2ccccc2C1=O	CYP2C19 inhib 67, CYP2C9 inhib 80
Cc1cc(C(=O)CN2CCCCC2)c(C)n1-c1ccc(F)cc1	none (no result: cytoskel mod, CYP2C9 activ, CYP2C19 inhib, CYP2C9 inhib, CYP2C19 act)
COCCCNC(=O)CCN1C(=O)COc2ccccc21	none (no result: E-sel TNF inh)
Nc1cc(=O)[nH]c(=O)n1Cc1ccco1	none
C/C(N)=C(/C#N)C(=O)CSc1nnc(Nc2c(C)cccc2C)s1	CYP2C19 inhib 72.4, CYP2C9 inhib 68.6 (no result: cytoskel mod)
O=c1c2c(n3nnnc3n1-c1ccccc1)-c1ccccc1CC21CCCC1	E-sel TNF inh 100
O=C(c1ccccc1)c1cc(F)c(N2CCOCC2)cc1Cl	CYP2C19 inhib 59 (no result: E-sel TNF inh, cytoskel mod)
CCC(CC)NC(=O)COC(=O)c1ccc(OCC(=O)Nc2ccccc2OC)c(OC)c1	CYP2C19 inhib 70.9
Cc1ccc2nsnc2c1S(=O)(=O)NCCc1c(C)[nH]c2ccc(F)cc12	CYP2C19 inhib 78 (no result: E-sel TNF inh)
CSCC[C@H](NC(=O)c1nn(C)c(=O)c2ccccc12)c1nc2ccccc2[nH]1	CYP2C9 inhib 94
Cc1cc(OCC(=O)O)c2ccccc2n1	none (no result: E-sel TNF inh)
Cc1ccc(-c2nn(CCC(=O)NCC3CCCO3)c(=O)c3ccccc23)cc1 (stereo not given)	CYP2C9 inhib 53.8 (no result: E-sel TNF inh)
CCn1c(SCC(=O)N2CCc3ccccc32)nnc1-c1ccco1	CYP2C19 inhib 51 (no result: E-sel TNF inh)
O=C(CCl)Nc1cc(-c2ccccc2)nn1-c1ccccc1	CYP2C19 inhib 83, CYP2C9 inhib 60
Cc1cc2cc(CN3C(=O)c4ccccc4C3=O)ccc2[nH]1	none (no result: cytoskel mod, CYP2C9 activ, CYP2C19 inhib, CYP2C9 inhib, CYP2C19 act)
CCCn1cc(SCC(=O)Nc2ccc3c(c2)OCO3)c2ccccc21	CYP2C19 inhib 74, CYP2C9 inhib 77 (no result: E-sel TNF inh)
Cn1c2c(c(=O)n(C)c1=O)C(c1ccccc1OC(F)F)C1=C(CCCC1=O)N2 (stereo not given)	none (no result: cytoskel mod, CYP2C9 activ, CYP2C19 inhib, CYP2C9 inhib, CYP2C19 act)
